Data on 20 molecules can be found in PubChem BioAssay (EPA / NIEHS).

The structures appear in SMILES notation. Inconclusive results are not listed. Calls of active or inactive are those of the source. Rule for the calls: active = hit-call score of the fitted dose curve at least 0.9, where 1 is the maximum; inconclusive = response in the unintended direction; inactive = score below 0.9.

Read-out in the test: HMG-CoA synthase (HMGCS2), HMGCS2 (gene 3158)
The test can be described thus: CLD_HMGCS2_24hr: CellzDirect (CLD) Gene Expression Assay for HMG-CoA synthase (HMGCS2) at 24 hours (AID 2283691). On the procedure:
CLD_24hr is a cell-based, multiplexed-readout assay that uses hepatocyte, a human liver primary cell, with measurements taken at 24 hours after chemical dosing in a 96-well plate.CLD_HMGCS2_24hr is one of 16 assay component(s) measured or calculated from the CLD_24hr assay. It is designed to make measurements of mRNA induction, a form of inducible reporter, as detected with chemiluminescence signals by Quantitative Nuclease Protection Assay (qNPA) technology.Data from the assay component CLD_HMGCS2_24hr was analyzed at the endpoint, CLD_HMGCS2_24hr, in the positive analysis fitting direction relative to DMSO as the negative control and baseline of activity. Using a type of inducible reporter, gain-of-signal activity can be used to understand changes in the reporter gene as they relate to the gene HMGCS2. Furthermore, this assay endpoint can be referred to as a primary readout. To generalize the intended target to other relatable targets, this assay endpoint is annotated to the lyase intended target family, where subfamily is HMG-CoA synthase.
Human hepatocyte cultures were treated daily for two consecutive days with fresh dosing solutions containing appropriate concentrations of the 320 ToxCast chemicals (chemical identities were blinded to CellzDirect and other ToxCast collaborators), vehicle control (0.2% DMSO), and positive control inducers as summarized in Table 1. Due to the large number of treatment groups and chemicals examined, the ToxCast chemicals were divided into two groups (spanning two independent cultures of hepatocytes from separate donor preparations (Hu778: ToxCast plates 1 and 2; Hu776: ToxCast plates 3 and 4). Each preparation of human hepatocyte cultures was treated with respective vehicle control, medium only control, set of six positive controls/reference chemicals for the five hepatic receptor pathways, and a subset of eight of the ToxCast chemicals (indoxacarb, pyrithiobac-sodium, norflurazon, cyhalofop-butyl, methomyl, thiram, acetochlor, and propiconazole). These replicate data, coupled with internal replicates designed within the blinded ToxCast chemical library, provided additional data to evaluate interindividual differences between hepatocyte preparations and their potential impact on chemical profiles.Cell morphology and integrity were evaluated using phase-contrast microscopy as an indicator of hepatocyte cell health (Tyson & Green, 1987). Cultures for each treatment group (i.e., media, vehicle [0.2% DMSO], positive control inducers [multiple concentrations], and the ToxCast chemicals [multiple concentrations]) were observed and cell morphology was assessed relative to vehicle control cultures at each harvest time point (0, 6, 24, or 48 h). […] Images were evaluated at the conclusion of the study to assess changes in cell integrity and account for the effects of chemical exposure on uncharacteristic changes in concentration-dependent gene expression profiles. The results from these determinations of apparent cytotoxicity were annotated (yes/no) alongside the corresponding qNPA data for reference.At the conclusion of each treatment period, hepatocyte cultures (96-well) were washed with 1 volume of HBSS, lysed by addition of 25 ul ArrayPlate lysis buffer (HTG, Tucson, AZ), and 70 ul/well of Denaturation Oil, denatured by incubation at 95C for 10 min, and frozen at approximately -70C until analysis by nuclease protection assay (qNPA) (Roberts et al., 2007). For qNPA analysis, cell lysates were thawed at 50C for approximately 30 min, qNPA probes were added, and samples were incubated at 95C for 10 min to begin the detection process by denaturing the target RNA, dissociating the duplexes and secondary structure hybridization. At the conclusion of the hybridization period, S1 nuclease reagent was added to each sample to digest all nonprotected nucleotides at 50C for 60-90 min. […]
As for `CC(Oc1cccc(Cl)c1)C(=O)O` (stereo not given), the call was inactive.

Regarding `COc1cc(OC)nc(Sc2cccc(Cl)c2C(=O)O)n1`, the molecule was called inactive.

As to `O=C(O)c1cc(Oc2ccc(C(F)(F)F)cc2Cl)ccc1[N+](=O)[O-]`, the result was inactive.

Consider `CCCCOC(=O)[C@@H](C)Oc1ccc(Oc2ccc(C#N)cc2F)cc1`, for which the result was inactive.

For the molecule `CC(COc1ccc(Oc2ccccc2)cc1)Oc1ccccn1` (stereo not given), the result was inactive.

`C[N+]1(C)CCCCC1`: the result was inactive.

As to `CCCSP(=O)(OCC)SCCC`, the call was inactive.

Consider `CCCCOC(=O)c1ccccc1C(=O)O`, for which the molecule was called inactive.

Consider `CN(C)[C@@H]1C(=O)C(C(N)=O)=C(O)[C@@]2(O)C(=O)C3=C(O)c4c(O)cccc4[C@@](C)(O)[C@H]3[C@H](O)[C@@H]12`, for which the molecule was classed as inactive.

Turning to `COP(=O)(OC)C(O)C(Cl)(Cl)Cl` (stereo not given), the molecule was called inactive.

With `CCc1cnc(C2=NC(C)(C(C)C)C(=O)N2)c(C(=O)O)c1` (stereo not given), the outcome was inactive.

In the case of `CNC(=O)ON=C(SC)C(=O)N(C)C`, the call was inactive.

For `CCOP(=O)(OCC)Oc1cc(C)nc(C(C)C)n1`, the call was inactive.

Consider `CC1=NNC(=O)N(/N=C/c2cccnc2)C1`, for which the outcome was inactive.

Take `CSC1=N[C@@](C)(c2ccccc2)C(=O)N1Nc1ccccc1`: the call was inactive.

Regarding `CCOP(=S)(OCC)OC(Cl)C(Cl)(Cl)Cl` (stereo not given), the molecule was called inactive.

Turning to `CC[C@H](C)[C@H]1O[C@]2(C=C[C@@H]1C)C[C@@H]1C[C@@H](C/C=C(\C)[C@@H](O[C@H]3C[C@H](OC)[C@@H](O[C@H]4C[C@H](OC)[C@@H](NC)[C@H](C)O4)[C@H](C)O3)[C@@H](C)/C=C/C=C3\CO[C@@H]4[C@H](O)C(C)=C[C@@H](C(=O)O1)[C@]34O)O2`, the molecule was called inactive.

For `O=c1ccc(=O)[nH][nH]1`, the call was inactive.

Turning to `CC(=NC#N)N(C)Cc1ccc(Cl)nc1`, the molecule was called inactive.

With `CCOP(=S)(OCC)SCCSCC`, the result was inactive.
